Holding throughout (assay): NCI-60 one-dose screen, 48 h (100 = growth as untreated, 0 = no growth, -100 = all killed)
Common to all, as to details: 10 µM unless noted

Assay [1] relates to SK-MEL-2 melanoma.
Assay [2] relates to EKVX NSCLC.
Assay [3] has as its system SN12C renal.
Assay [4] concerns UO-31 renal.
Assay [5] deals with TK-10 renal.
In assay [6] the test system is ACHN renal.
The subject of assay [7] is CAKI-1 renal.
Assay [8] has as its system A498 renal.
Assay [9] concerns CCRF-CEM leukemia.
Assay [10] has as its system MOLT-4 leukemia.

The panel holds about 83,000 compounds, 20% with a hit somewhere; the sample as a whole holds those more often.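 Method: cells in 96-well plates; compound added at one concentration; 48 h incubation; percent growth measured; values under 10 scored active.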 Values without a mark were called inactive. Active and inactive are the calls of the source.

With `C[C@]12CC[C@H]3[C@@H](CC=C4C[C@@H](O)CC[C@@]43C)[C@@H]1CC[C@@H]2[C@](C)(O)CCc1cccnc1`, the growth in assay [1] is 79.8%; in [2] it was 36.7%; in assay [3] it was 79.9%; in [4], 63.8%; in [5] it was 84.3%; in assay [6] it was 60.7%. Further, the growth is 69.1% in [7], 72.8% in [8], 59.8% in [9] and 48.9% in assay [10].

`O=C1CSC(c2cn(-c3ccccc3)nc2-c2ccc(Cl)cc2)N1c1ccccc1` (stereo not given): the growth in [1] was 112%; in assay [2] it was 98.8%; in [3], 114%; in assay [4], 83.8%; in assay [5], 118%; in assay [6], 104%. Further, the growth is 92.3% in assay [7], 125% in [8], 103% in assay [9] and 114% in assay [10].

For `CCc1cccc2c3c(sc12)C(c1ccc(F)cc1)C(C#N)=C(/N=C/c1ccc(Cl)cc1)O3` (stereo not given), the growth in [1] is -7.31% (active); in assay [2], 47.8%; in assay [3], 32.4%; in assay [4] it was 39.2%; in assay [5] it was 93.5%; in assay [6] it was 32.3%. For the same compound, the growth in assay [7] is 41.5%; in [8], -10.4% (active); in assay [9], 20.7%; in assay [10], 25.4%.

With `N#Cc1nc(-c2ccc(Cl)cc2)oc1N1CCC(S(=O)(=O)N2CCOCC2)CC1`, the growth is 114% in assay [1]; 105% in [2]; 94.1% in [3]; 73.2% in assay [4]; 113% in assay [5]; 100% in assay [6]. Moreover, the growth in assay [7] is 89.7%; in [8], 102%; in [9], 108%; in assay [10] it was 104%.

Take `Cc1ccc2c(n1)C(=O)C(Cl)=C(Nc1cccc(C(=O)OC(C)(C)C)c1)C2=O`: the growth in assay [1] was 115%; in assay [2], 86.3%; in assay [3], 94.1%; in assay [4] it was 78.4%; in assay [5], 120%; in assay [6] it was 77%. The growth in assay [7] was 77.7%; in assay [8] it was 66.6%; in assay [9], 10.6%; in [10] it was 6.09% (active).

As for `O=C1[C@H]2Cc3c([nH]c4ccccc34)[C@H](c3ccc(Cl)cc3)N2C(=O)CN1C1CCN(CC2CCCCC2)CC1`, the growth was 98.2% in assay [1]; 81.5% in [2]; 69.7% in assay [3]; 39.1% in assay [4]; 112% in assay [5]; 74.8% in [6]. In addition, the growth is 37.9% in assay [7], 80.4% in assay [8], 39.3% in assay [9] and 35.1% in assay [10].

As for `CCOC(=O)c1ccc(NC2=C(Cl)C(=O)c3nc(C)ccc3C2=O)cc1`, the growth in assay [1] was 78.2%; in [2] it was 68.4%; in assay [3] it was 75.8%; in [4] it was 2.37% (active); in [5], 99.4%; in assay [6], -9.88% (active). The growth in assay [7] was 75.4%; in assay [8], 68.3%; in assay [9] it was 6.88% (active); in assay [10], 16.3%.

In the case of `N#Cc1c(-c2ccc(F)cc2)cc(-c2c[nH]c3ccccc23)nc1-c1c[nH]c2ccccc12`, the growth in assay [1] is 96.1%; in assay [2] it was 92.8%; in [3] it was 98.8%; in assay [4], 84.7%; in [5] it was 128%; in assay [6], 102%. Also, the growth was 92.5% in [7], 89.4% in assay [8], 102% in [9] and 103% in assay [10].

As for `O=C(COc1ccc(/C=C2\C(=O)Nc3ccc(Cl)cc32)cc1)Nc1ccc(Cl)cc1`, the growth in assay [1] was 88.6%; in assay [2], 74.9%; in assay [3], 53%; in assay [4], 50.8%; in assay [5] it was 112%; in [6], 33.3%. Besides, the growth in assay [7] is 34.8%; in [8], 72.4%; in assay [9] it was 47.2%; in [10], 55.5%.

Take `COc1ccc(N2CCN(C3=C(Cl)C(=O)c4ncccc4C3=O)CC2)cc1`: the growth in assay [1] was 95.1%; in [2] it was 99.9%; in assay [3], 84.7%; in assay [4], 19.2%; in [5], 99.6%; in [6] it was -18.7% (active). Moreover, the growth in assay [7] was 32.3%; in [8] it was 103%; in assay [9], 6.79% (active); in assay [10], 4.55% (active).

In the case of `CN1CCN(Cc2ccc(NC(=O)c3cncc(C#Cc4cnc5ccc(OCC(F)F)nn45)c3)cc2C(F)(F)F)CC1`, the growth in assay [1] is -86.5% (active); in assay [2], -69.1% (active); in assay [3], -75.2% (active); in assay [4], -95.8% (active); in assay [5] it was -84.4% (active); in assay [6], -98.3% (active). For the same compound, the growth in assay [7] is -95.9% (active); in [8], -91.7% (active); in [9], 2.09% (active); in assay [10] it was -21.7% (active).

For the compound `O=C(CCCCCCNC(=O)c1csc(Br)n1)NO`, the growth was 57.3% in [1]; 53.3% in assay [2]; 73.4% in assay [3]; 22.7% in assay [4]; -3.87% (active) in assay [5]; 13.9% in [6]. Besides, the growth is 21% in assay [7], -4.04% (active) in assay [8], 16.1% in assay [9] and 17.4% in [10].

In the case of `C#Cc1nc(/C=C/C(=O)NO)cs1`, the growth was 81.5% in [1]; 85.2% in [2]; 91.6% in assay [3]; -94% (active) in [4]; 43% in [5]; -81.9% (active) in assay [6]. Further, the growth in [7] was -94.9% (active); in [8] it was 17.9%; in [9] it was -45.7% (active); in assay [10], -45.3% (active).

On to `COc1cc(/C=C2/C(=O)Nc3ccc(Cl)cc32)ccc1OCc1ccc(Cl)cc1`, for which the growth in assay [1] is 107%; in [2] it was 88.5%; in assay [3], 88.9%; in [4], 74.3%; in [5], 129%; in assay [6], 52.7%. Also, the growth in assay [7] is 83.3%; in [8], 93.4%; in assay [9] it was 69.5%; in [10], 76.7%.

Take `c1ccc(-c2cn3c(-c4c[nH]c5ccccc45)csc3n2)cc1`: the growth in [1] is 77.4%; in assay [2] it was 72%; in assay [3], 53.6%; in assay [4], 73%; in assay [5], 148%; in assay [6], 91.8%. Besides, the growth in assay [7] is 77.9%; in assay [8], 79.3%; in [9], 53%; in assay [10], 66.9%.

Consider `CCOC(=O)c1ccc(NC2=CC(=O)C(C)=C(C)C2=O)cc1`, for which the growth is 96.1% in assay [1]; 94.6% in assay [2]; 93.8% in assay [3]; 73.9% in [4]; 137% in assay [5]; 89.9% in assay [6]. For the same compound, the growth is 69.3% in assay [7], 84.3% in assay [8], 54.4% in [9] and 41.3% in [10].

For the compound `Cc1ccccc1Nc1nc(SC(C)C)nc(-c2ccccc2)c1C#N`, the growth was 130% in assay [1]; 73.2% in assay [2]; 12.1% in assay [3]; -40.2% (active) in assay [4]; 61.1% in assay [5]; 13.4% in assay [6]. For the same compound, the growth in [7] was 38.4%; in assay [8] it was 53.5%; in assay [9] it was 80.9%; in assay [10], 90.2%.

For `O=C(N/N=C\c1ccc(F)cc1)c1ccc2nc(-c3ccc(Br)cc3)[nH]c2c1`, the growth is 83.2% in [1]; 53.1% in assay [2]; 29.4% in assay [3]; 55.4% in assay [4]; 42.4% in assay [5]; 12% in [6]. Also, the growth was 43% in assay [7], 80.8% in [8], 53.6% in [9] and 31.7% in assay [10].

For the compound `CCOc1cccc(/C(N)=N/C(N)=N/c2nc3ccccc3s2)c1`, the growth was 117% in [1]; 73.3% in assay [2]; 53.1% in assay [3]; 38.4% in assay [4]; 135% in assay [5]; 48.7% in [6]. For the same compound, the growth in [7] was 62.4%; in assay [8], 115%; in assay [9] it was 55.8%; in assay [10], 62.4%.

In the case of `COc1ccc(C(C)=C(c2ccc(OCCN3CCCCCC3)cc2)c2ccc(OCCN3CCCCCC3)cc2)cc1`, the growth in assay [1] was -65.2% (active); in [2], 1.68% (active); in assay [3] it was 0.944% (active); in assay [4], -79.3% (active); in assay [5], 27.1%; in assay [6], -57.8% (active). Also, the growth in [7] was -45.9% (active); in assay [8], 27.9%; in assay [9], 0.672% (active); in assay [10], -5.35% (active).

Turning to `Brc1cc(-c2cc(-c3ccc4c(c3)OC=CO4)[nH]n2)cs1`, the growth in assay [1] is 106%; in assay [2] it was 72.8%; in assay [3] it was 98.8%; in assay [4], 71.2%; in assay [5] it was 192%; in assay [6], 93.7%. The growth is 63.8% in assay [7], 87.1% in assay [8], 89.9% in assay [9] and 78.7% in assay [10].

With `COc1cc(C(C)=C(c2ccc(OCCN(C)C)cc2)c2ccc(OCCN(C)C)cc2)ccc1F`, the growth in assay [1] was 109%; in [2], 96.1%; in [3], 101%; in assay [4], 95.5%; in [5] it was 97.8%; in assay [6] it was 105%. In addition, the growth in assay [7] was 101%; in [8] it was 108%; in [9], 111%; in assay [10], 108%.

Turning to `Cc1ccc(-c2nc(SCC(=O)c3ccccc3)nc(Nc3ccc(S(N)(=O)=O)cc3)c2C#N)cc1`, the growth was 95.7% in [1]; 99.8% in [2]; 63% in assay [3]; 74.9% in assay [4]; 67.5% in [5]; 89.7% in assay [6]. The growth is 51.5% in [7], 104% in [8], 82% in assay [9] and 86.5% in [10].

As to `CC(Nc1ncnc2ccc(-c3cnc4cnccn34)cc12)c1ccccc1` (stereo not given), the growth in assay [1] was 64%; in assay [2], 30.4%; in assay [3] it was 51.9%; in assay [4] it was 15.7%; in assay [5], 20.9%; in [6] it was 22.8%. The growth in assay [7] was 27.6%; in assay [8] it was 65.3%; in [9] it was 61.1%; in assay [10], 37.5%.

Consider `COc1cc(C(=O)c2cc(C(C)=O)c3cccc(C)n23)cc(OC)c1OC`, for which the growth was -11.8% (active) in [1]; 53.6% in assay [2]; 45.3% in assay [3]; 45.2% in assay [4]; 78.6% in assay [5]; 51.4% in assay [6]. Further, the growth is 33.5% in assay [7], 21.9% in assay [8], 44.1% in assay [9] and 38.6% in assay [10].

Turning to `O=C1[C@@H]2Cc3c([nH]c4ccccc34)[C@H](c3ccc(Br)cc3)N2C(=O)CN1C1CCN(Cc2c(Cl)cccc2Cl)CC1`, the growth is 99.8% in assay [1]; 88.4% in assay [2]; 92.5% in [3]; 67.7% in assay [4]; 132% in [5]; 91.2% in assay [6]. Further, the growth in assay [7] was 67.6%; in assay [8] it was 103%; in [9], 88.8%; in [10], 65.9%.

Regarding `COc1ccc(-c2c3c(cn2Cc2cccc(OC)c2)-c2oncc2CCC3)cc1`, the growth in assay [1] was 96.2%; in assay [2], 97.6%; in [3], 96.6%; in [4], 81%; in assay [5], 106%; in assay [6], 102%. Moreover, the growth in assay [7] was 76.1%; in assay [8], 96.8%; in assay [9], 96.8%; in assay [10], 98.6%.
